Experimental data as given in PubChem BioAssay (EPA / NIEHS).
Inconclusive results are not listed. Active and inactive are the calls of the source. Rule for the calls, unless noted: active = hit-call score of the fitted dose curve at least 0.9, where 1 is the maximum; inactive = score below 0.9.

Assays:
[1] = molecular target: Oxysterols receptor LXR-beta (Homo sapiens) (UniProt P55055); assay: ATG_LXRb_TRANS: Attagene TRANS-FACTORIAL HepG2 Assay for human Liver X Receptor beta (LXRb) (AID 2282981; active = hit-call score of the fitted dose curve at least 0.9, where 1 is the maximum); conditions: HepG2 Attagene TRANS GAL4-LXRb reporter, mRNA
In short: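 Multiplexed reporter assay, HepG2, 24 h dosing. Fluorescence of labelled RT-PCR products after capillary electrophoresis gives transcript level; positive fitting direction relative to DMSO.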

[2] = ATG_M_32_TRANS: Attagene TRANS-FACTORIAL HepG2 Assay for M32 Transcription Factor (Internal Marker) (AID 2282984; active = hit-call score of the fitted dose curve at least 0.9, where 1 is the maximum;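 note: transcript level of a background control reporter unit measured by RT-PCR and capillary electrophoresis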); conditions: HepG2 Attagene TRANS M32 internal marker reporter
In short: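 Internal-marker readout from a multiplexed transcription reporter panel. HepG2 cells were transfected with GAL4-UAS reporter units, treated 24 hours, and reporter transcript levels determined by fluorescence after RT-PCR and capillary separation.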

[3] = molecular target: Transcriptional activator Myb (Homo sapiens) (UniProt P10242); assay: ATG_Myb_CIS: Attagene CIS-FACTORIAL HepG2 Assay for human Myeloblastosis (Myb) Proto-Oncogene Transcription Factor (AID 2282986); conditions: HepG2 Attagene CIS-FACTORIAL Myb reporter transcription; actives raise or lower the signal
In short: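 After 24 h of compound dosing, total RNA from transfected HepG2 cells is reverse-transcribed and the reporter sequences amplified, labeled and separated by capillary electrophoresis. Values come from bidirectional fitting against DMSO.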

[4] = molecular target: Nuclear respiratory factor 1 (Homo sapiens) (UniProt Q16656); assay: ATG_NRF1_CIS: Attagene CIS-FACTORIAL HepG2 Assay for human Nuclear Respiratory Factor 1 (NRF1) Orphan Gene (AID 2282987); conditions: HepG2 NRF1 cis-element reporter, Attagene multiplex; actives raise or lower the signal
In short: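 Measured: fluorescent reporter-specific RT-PCR products from transfected HepG2 cells, separated by capillary electrophoresis. Exposure lasted 24 h. Analysis used bidirectional curve fitting with DMSO as negative control.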

[5] = ATG_NFI_CIS: Attagene CIS-FACTORIAL HepG2 Assay for human Nuclear Factor I (NFI) (AID 2282989); conditions: HepG2 cis-regulatory reporter, NFI response element transcription; actives raise or lower the signal
In short: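 HepG2 cells transiently transfected with cis-element-driven multiplexed reporter transcription units, dosed for 24 h. Reporter mRNA quantified by RT-PCR, fluorescent labelling, HpaI digestion and capillary electrophoresis; bidirectional fit versus DMSO baseline.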

[6] = molecular target: Myc proto-oncogene protein (Homo sapiens) (UniProt P01106); assay: ATG_Myc_CIS: Attagene CIS-FACTORIAL HepG2 Assay for human Myelocytomatosis (Myc) Proto-Oncogene Transcription Factor (AID 2282990); conditions: HepG2, Attagene cis-reporter transcription factor activity; actives raise or lower the signal
In short: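 Fluorescence intensity of reporter-specific cDNA fragments, separated by capillary electrophoresis, gives the signal. Transfected HepG2 cells carrying cis-promoter reporter constructs are incubated with compound for 24 h; DMSO serves as baseline.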

[7] = ATG_NF_kB_CIS: Attagene CIS-FACTORIAL HepG2 Assay for human Nuclear Factor Kappa B (NF-kB) (AID 2282991); conditions: HepG2 Attagene cis-factorial NF-kB reporter mRNA; actives raise or lower the signal
In short: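 Fluorescence of labelled RT-PCR products separated by capillary electrophoresis gives reporter mRNA levels from transfected HepG2 cells exposed 24 h; values are fitted in both directions relative to DMSO.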

[8] = ATG_NRF2_ARE_CIS: Attagene CIS-FACTORIAL HepG2 Assay for human Nuclear Factor Erythroid 2 Related Factor 2 (NFR2) response to Antioxidant Response Elements (ARE) (AID 2282992); conditions: HepG2 Attagene ARE/NRF2 reporter, transcription factor activity; actives raise or lower the signal
In short: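 Readout: reporter mRNA quantified by RT-PCR plus FAM-labelled primer extension, HpaI digestion and capillary electrophoresis, 24 h after dosing transfected HepG2 cells. Gain or loss of signal is fitted bidirectionally against DMSO baseline.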

[9] = ATG_Oct_MLP_CIS: Attagene CIS-FACTORIAL HepG2 Assay for human Octamer-Binding Transcription Factor (Oct) (AID 2282993); conditions: HepG2 Attagene cis-factorial Oct reporter, mRNA; actives raise or lower the signal
In short: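 HepG2 cells transiently transfected with cis-promoter-driven multiplexed reporter transcription units, dosed for 24 h. Reporter mRNA quantified by RT-PCR, fluorescent labelling, HpaI digestion and capillary electrophoresis; bidirectional fits versus DMSO baseline.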

[10] = molecular target: Hepatocyte nuclear factor 4-alpha (Homo sapiens) (UniProt P41235); assay: ATG_HNF4a_TRANS: Attagene TRANS-FACTORIAL HepG2 Assay for human Hepatocyte Nuclear Factor 4 alpha (HNF4a) (AID 2282982; active = hit-call score of the fitted dose curve at least 0.9, where 1 is the maximum); conditions: HepG2 HNF4a transactivation reporter, mRNA readout
In short: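 Endpoint reflects transcriptional activation of a GAL4-UAS reporter by an HNF4a-GAL4 chimera in transfected HepG2 cells, 24 h post-dosing. Fluorescence from RT-PCR products separated by capillary electrophoresis; DMSO baseline.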

[11] = ATG_M_06_TRANS: Attagene TRANS-FACTORIAL HepG2 Assay for M06 Transcription Factor (Internal Marker) (AID 2282983; active = hit-call score of the fitted dose curve at least 0.9, where 1 is the maximum); conditions: HepG2 Attagene TRANS M06 internal marker reporter
In short: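 Background-control reporter readout: after 24 h chemical exposure of transiently transfected HepG2 (GAL4-UAS reporter units), mRNA quantified by RT-PCR with fluorescent labeling and capillary electrophoresis. Gain-of-signal fitting against DMSO baseline.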

[12] = molecular target: Cellular tumor antigen p53 (Homo sapiens) (UniProt P04637); assay: ATG_p53_CIS: Attagene CIS-FACTORIAL HepG2 Assay for human p53 Transcription Factor (AID 2282994); conditions: HepG2 p53 cis-element reporter, Attagene mRNA; actives raise or lower the signal
In short: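 Read-out: reporter mRNA by RT-PCR plus capillary electrophoresis with fluorescence detection. Human HepG2 liver cells carried transfected multi-reporter cis-element constructs, dosed 24 h. Gain or loss of signal fitted bidirectionally against DMSO control.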

[13] = molecular target: Nuclear receptor subfamily 4 group A member 2 (Homo sapiens) (UniProt P43354); assay: ATG_NURR1_TRANS: Attagene TRANS-FACTORIAL HepG2 Assay for human Nuclear Receptor Related Protein 1 (NURR1) (AID 2282985; active = hit-call score of the fitted dose curve at least 0.9, where 1 is the maximum); conditions: HepG2 Attagene TRANS reporter, mRNA readout
In short: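 Endpoint: reporter mRNA increase relative to DMSO. HepG2 cells transfected with reporter units, treated 24 h; RNA processed by RT-PCR, labelling, HpaI digestion and capillary electrophoresis.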

[14] = BSK_3C_TissueFactor: BioMAP Diversity Plus: 3C Assay for Tissue Factor Biomarker Activity (AID 2282997); conditions: BioMAP 3C HUVEC, tissue factor biomarker readout; actives raise or lower the signal
In short: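 Tissue factor on primary human umbilical vein endothelium was read by ELISA 24 h after dosing, gain or loss relative to DMSO. Cytotoxicity ran alongside via SRB (0.1%, TCA-fixed, 560 nm).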

[15] = BSK_3C_uPAR: BioMAP Diversity Plus: 3C Assay for Urokinase-type plasminogen activator receptor (uPAR) Biomarker Activity (AID 2282998); conditions: BioMAP 3C HUVEC, uPAR biomarker ELISA; actives raise or lower the signal
In short: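 Human umbilical vein endothelial primary cells were exposed to test chemical for 24 h. Cell-surface uPAR was then quantified by ELISA, and responses were fitted bidirectionally against DMSO as negative control and baseline.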

[16] = BSK_3C_VCAM1: BioMAP Diversity Plus: 3C Assay for Vascular cell adhesion molecule 1 (VCAM1) Biomarker Activity (AID 2282999); conditions: BioMAP 3C HUVEC, VCAM1 ELISA, cytokine-stimulated; actives raise or lower the signal
In short: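 HUVEC primary cells, 24 h compound exposure; VCAM-1 by ELISA; gain/loss of signal fitted bidirectionally vs DMSO baseline.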

[17] = BSK_4H_Eotaxin3: BioMAP Diversity Plus: 4H Assay for Eotaxin 3 Biomarker Activity (AID 2283000); conditions: primary human endothelial cells (HUVEC); actives raise or lower the signal;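 note: CCL26 protein level quantified by ELISA in parallel with SRB cytotoxicity check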
In short: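 Human umbilical vein endothelial cells (BSK_4H system) dosed with test chemical; Eotaxin-3 (CCL26) measured by ELISA 24 h after dosing. Bidirectional curve fitting relative to DMSO negative control as baseline.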

Chain of Myc proto-oncogene protein (Homo sapiens) (P01106 whole entry, looked up, the tested form may be a part): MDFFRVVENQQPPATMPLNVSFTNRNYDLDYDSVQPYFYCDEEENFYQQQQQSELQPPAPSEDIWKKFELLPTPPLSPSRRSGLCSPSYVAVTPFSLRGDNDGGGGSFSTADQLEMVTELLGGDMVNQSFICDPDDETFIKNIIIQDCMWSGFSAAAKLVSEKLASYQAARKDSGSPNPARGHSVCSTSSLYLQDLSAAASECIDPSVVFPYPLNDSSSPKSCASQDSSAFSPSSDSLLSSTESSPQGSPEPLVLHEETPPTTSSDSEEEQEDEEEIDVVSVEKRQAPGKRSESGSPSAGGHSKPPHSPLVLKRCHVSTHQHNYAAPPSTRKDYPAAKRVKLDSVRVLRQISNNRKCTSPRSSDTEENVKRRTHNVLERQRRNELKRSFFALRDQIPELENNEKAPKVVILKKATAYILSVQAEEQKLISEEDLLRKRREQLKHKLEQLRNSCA
Chain of Cellular tumor antigen p53 (Homo sapiens) (P04637 whole entry, looked up): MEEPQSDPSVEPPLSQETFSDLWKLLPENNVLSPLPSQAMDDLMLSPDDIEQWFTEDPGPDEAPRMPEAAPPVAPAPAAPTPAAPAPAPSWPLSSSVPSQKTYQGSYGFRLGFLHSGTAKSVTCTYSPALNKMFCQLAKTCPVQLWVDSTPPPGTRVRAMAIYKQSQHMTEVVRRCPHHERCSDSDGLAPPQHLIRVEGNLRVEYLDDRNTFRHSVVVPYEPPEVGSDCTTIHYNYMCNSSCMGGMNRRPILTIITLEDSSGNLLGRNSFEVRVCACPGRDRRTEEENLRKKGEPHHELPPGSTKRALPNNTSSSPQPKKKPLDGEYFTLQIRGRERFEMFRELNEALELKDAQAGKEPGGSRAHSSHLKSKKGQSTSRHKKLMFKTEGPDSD
Chain of Transcriptional activator Myb (Homo sapiens) (P10242 whole entry, looked up): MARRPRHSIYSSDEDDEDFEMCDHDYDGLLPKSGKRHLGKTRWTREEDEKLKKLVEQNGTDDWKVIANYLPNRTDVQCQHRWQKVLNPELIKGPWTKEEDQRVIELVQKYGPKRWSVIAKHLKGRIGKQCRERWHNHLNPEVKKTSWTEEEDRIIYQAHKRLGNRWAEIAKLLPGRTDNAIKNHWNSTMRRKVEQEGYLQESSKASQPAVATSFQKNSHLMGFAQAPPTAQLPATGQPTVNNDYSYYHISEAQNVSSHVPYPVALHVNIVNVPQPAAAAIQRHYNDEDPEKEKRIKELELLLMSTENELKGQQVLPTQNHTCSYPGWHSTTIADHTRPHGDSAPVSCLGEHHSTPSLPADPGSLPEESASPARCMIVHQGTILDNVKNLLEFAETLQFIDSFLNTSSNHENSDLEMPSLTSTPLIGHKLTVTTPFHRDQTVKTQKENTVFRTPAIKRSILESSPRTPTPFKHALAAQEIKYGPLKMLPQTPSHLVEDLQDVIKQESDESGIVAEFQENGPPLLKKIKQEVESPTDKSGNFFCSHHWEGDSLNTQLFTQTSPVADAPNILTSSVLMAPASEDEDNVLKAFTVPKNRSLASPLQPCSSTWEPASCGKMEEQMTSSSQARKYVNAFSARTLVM
Chain of Nuclear respiratory factor 1 (Homo sapiens) (Q16656 whole entry, looked up): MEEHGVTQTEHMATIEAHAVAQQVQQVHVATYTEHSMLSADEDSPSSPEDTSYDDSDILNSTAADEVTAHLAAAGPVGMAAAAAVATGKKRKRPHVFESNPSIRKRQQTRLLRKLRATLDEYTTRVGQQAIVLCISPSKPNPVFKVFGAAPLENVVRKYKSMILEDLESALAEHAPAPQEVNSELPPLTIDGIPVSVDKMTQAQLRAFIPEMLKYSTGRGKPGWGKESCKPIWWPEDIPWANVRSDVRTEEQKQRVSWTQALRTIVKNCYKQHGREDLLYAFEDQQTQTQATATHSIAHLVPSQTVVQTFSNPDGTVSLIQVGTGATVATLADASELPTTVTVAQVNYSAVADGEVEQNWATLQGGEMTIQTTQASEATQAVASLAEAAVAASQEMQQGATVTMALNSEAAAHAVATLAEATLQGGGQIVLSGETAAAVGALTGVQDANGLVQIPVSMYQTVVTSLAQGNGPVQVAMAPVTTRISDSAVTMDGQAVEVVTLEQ
Chain of Hepatocyte nuclear factor 4-alpha (Homo sapiens) (P41235 whole entry, looked up, the tested form may be a part): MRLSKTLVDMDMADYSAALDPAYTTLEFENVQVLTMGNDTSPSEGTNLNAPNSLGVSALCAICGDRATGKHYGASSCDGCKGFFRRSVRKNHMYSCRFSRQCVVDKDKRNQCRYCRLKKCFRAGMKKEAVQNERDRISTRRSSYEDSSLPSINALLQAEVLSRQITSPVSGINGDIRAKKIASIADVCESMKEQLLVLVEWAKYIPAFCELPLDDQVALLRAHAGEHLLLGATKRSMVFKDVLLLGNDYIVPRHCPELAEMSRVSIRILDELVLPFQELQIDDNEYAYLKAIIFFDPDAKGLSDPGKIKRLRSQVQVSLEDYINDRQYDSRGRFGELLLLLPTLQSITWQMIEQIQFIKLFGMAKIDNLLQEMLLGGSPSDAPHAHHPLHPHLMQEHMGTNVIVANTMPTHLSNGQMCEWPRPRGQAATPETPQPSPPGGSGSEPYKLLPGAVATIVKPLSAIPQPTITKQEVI
Chain of Oxysterols receptor LXR-beta (Homo sapiens) (P55055 whole entry, looked up, the tested form may be a part): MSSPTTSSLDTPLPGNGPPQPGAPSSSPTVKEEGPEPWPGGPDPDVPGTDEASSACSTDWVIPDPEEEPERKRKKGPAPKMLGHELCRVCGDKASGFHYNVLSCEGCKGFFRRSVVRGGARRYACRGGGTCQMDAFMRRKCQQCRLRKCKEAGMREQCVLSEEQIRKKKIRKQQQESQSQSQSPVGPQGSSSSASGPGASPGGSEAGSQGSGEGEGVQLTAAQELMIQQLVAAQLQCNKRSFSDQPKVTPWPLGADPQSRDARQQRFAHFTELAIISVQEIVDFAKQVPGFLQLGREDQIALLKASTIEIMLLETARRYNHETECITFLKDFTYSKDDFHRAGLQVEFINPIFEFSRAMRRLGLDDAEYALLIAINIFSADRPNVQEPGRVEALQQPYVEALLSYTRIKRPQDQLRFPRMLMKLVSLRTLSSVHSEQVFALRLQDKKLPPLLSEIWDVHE
Chain of Nuclear receptor subfamily 4 group A member 2 (Homo sapiens) (P43354 whole entry, looked up): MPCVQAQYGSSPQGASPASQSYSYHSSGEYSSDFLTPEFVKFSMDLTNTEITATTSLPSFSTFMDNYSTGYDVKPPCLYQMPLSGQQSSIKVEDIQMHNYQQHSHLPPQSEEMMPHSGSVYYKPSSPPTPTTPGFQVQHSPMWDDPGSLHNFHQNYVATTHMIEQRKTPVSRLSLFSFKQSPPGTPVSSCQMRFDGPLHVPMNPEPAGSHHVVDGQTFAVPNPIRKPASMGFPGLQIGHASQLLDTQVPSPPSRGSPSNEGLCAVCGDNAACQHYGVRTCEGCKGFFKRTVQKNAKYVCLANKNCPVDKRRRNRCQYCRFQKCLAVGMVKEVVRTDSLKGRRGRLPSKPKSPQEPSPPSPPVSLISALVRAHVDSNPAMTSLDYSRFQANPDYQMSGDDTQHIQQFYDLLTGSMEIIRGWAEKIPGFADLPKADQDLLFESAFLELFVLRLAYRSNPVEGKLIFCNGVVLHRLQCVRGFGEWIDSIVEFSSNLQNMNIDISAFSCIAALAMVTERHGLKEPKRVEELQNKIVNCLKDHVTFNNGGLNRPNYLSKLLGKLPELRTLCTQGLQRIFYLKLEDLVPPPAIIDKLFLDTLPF

SMILES | outcome [1] | outcome [2] | outcome [3] | outcome [4] | outcome [5] | outcome [6] | AC50 [7] | AC50 [8] | outcome [9] | outcome [10] | outcome [11] | outcome [8] | outcome [12] | outcome [13] | outcome [7] | outcome [14] | outcome [15] | outcome [16] | outcome [17]
O=S(=O)(O)c1ccc2cc(O)c(S(=O)(=O)O)cc2c1 | inactive | inactive | inactive | inactive | inactive | inactive | 120 µM (active) | 46.6 µM (active) | inactive | – | – | – | – | – | – | – | – | – | –
COCCOCCOCCOCCOC | inactive | – | inactive | inactive | inactive | inactive | – | – | inactive | inactive | inactive | inactive | inactive | – | – | – | – | – | –
CC(C)(C)C(=O)CCc1ccc(Cl)cc1 | inactive | inactive | inactive | – | inactive | inactive | – | – | inactive | – | inactive | – | – | inactive | – | – | – | – | –
COc1c2ccoc2cc2oc(=O)ccc12 | inactive | – | inactive | – | inactive | inactive | – | – | inactive | inactive | inactive | inactive | inactive | inactive | – | – | – | – | –
N#[N+]c1ccc2c(S(=O)(=O)[O-])cccc2c1O | inactive | inactive | inactive | inactive | inactive | inactive | – | – | inactive | inactive | – | inactive | inactive | inactive | inactive | inactive | inactive | inactive | inactive
[Cl][Nd]([Cl])[Cl] | inactive | inactive | inactive | inactive | inactive | inactive | – | – | inactive | – | – | inactive | – | inactive | inactive | – | – | – | –
CC(C)CCCCCOC(=O)CCS | inactive | inactive | inactive | inactive | inactive | inactive | – | – | – | – | – | – | inactive | – | inactive | – | – | – | –
Cc1cc(O)c(Cl)c(C)c1Cl | inactive | – | inactive | inactive | inactive | inactive | – | 33.4 µM (active) | – | – | inactive | – | – | – | inactive | – | – | – | –
O=C(OCC1CCC2OC2C1)C1CCC2OC2C1 (configuration not stated) | inactive | – | inactive | inactive | inactive | inactive | – | – | inactive | – | inactive | inactive | – | inactive | inactive | – | – | – | –
C[C@]12C=CC(=O)C=C1CC[C@@H]1[C@@H]2[C@@H](O)C[C@@]2(C)[C@H]1CC[C@]2(O)C(=O)CO | inactive | – | inactive | inactive | inactive | inactive | – | – | inactive | – | inactive | inactive | inactive | inactive | inactive | – | – | – | –
C[Si](C)(CCCN)O[Si](C)(C)CCCN | inactive | inactive | inactive | inactive | inactive | inactive | – | – | inactive | – | inactive | inactive | inactive | – | inactive | – | – | – | –
COC(=O)/C=C\C(=O)O | inactive | – | inactive | inactive | inactive | inactive | – | 43.3 µM (active) | inactive | inactive | inactive | – | inactive | – | inactive | – | – | – | –
